D3 ag – agonists of human D3 dopamine receptor | P35462 | D3R DiscoveRx beta-arrestin cells, luminescence, 90 min | max activation, % | 0.58% of 410,000 active | AID 652048; in the data active = max activation above about 30%; note: 0% is about no effect
Target sequence (P35462 whole entry, looked up): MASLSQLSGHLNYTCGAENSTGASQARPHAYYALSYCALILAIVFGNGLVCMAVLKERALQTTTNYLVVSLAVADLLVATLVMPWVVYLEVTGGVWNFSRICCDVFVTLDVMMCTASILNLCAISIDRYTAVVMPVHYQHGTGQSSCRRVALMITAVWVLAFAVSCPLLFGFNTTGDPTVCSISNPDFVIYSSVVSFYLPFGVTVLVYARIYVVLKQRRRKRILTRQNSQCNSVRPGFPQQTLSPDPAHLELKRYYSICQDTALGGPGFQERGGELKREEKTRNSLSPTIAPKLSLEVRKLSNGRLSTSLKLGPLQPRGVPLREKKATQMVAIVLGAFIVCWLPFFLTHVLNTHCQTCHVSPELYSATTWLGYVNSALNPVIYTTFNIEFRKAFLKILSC
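Agonist-mode cell screen: cells plated at 1500/well and incubated overnight at 37 °C, then exposed to library compounds for 90 min at 37 °C. Detection reagent was added for 30–60 min at room temperature, and luminescence was read.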
KB-3-1 cytotox – KB-3-1 parental cell cytotoxicity; KB-3-1 viability, CellTiter-Glo ATP luminescence, 72 h; 1.4% of 400,000 active; Potency, µM (highest dose often 46.1 µM), most hits filed as cytotoxic; note: potency is the fitted concentration of half-maximal effect; % is set by controls: 0 for no effect and ±100 for the full control effect; nearly all actives have a fitted effect of over 60% in size
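Cytotoxicity measured as CellTiter-Glo luminescence after 72 h at 37 C. Compound titrations were pinned onto drug-naive KB-3-1 parental adenocarcinoma cells grown in DMEM with 10% FBS, and normalized data fitted to concentration-response curves.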
SW480 rerep – induces DNA re-replication in SW480 colon adenocarcinoma cells; SW480 DNA re-replication, Hoechst DNA content imaging, 48 h; Potency, µM (top dose mostly 46.1 µM), without a hit: top-dose re-replication activation, hits mostly activators; 1.8% of 340,000 active; AID 624297; note: potency is the fitted concentration of half-maximal effect; % of control where 0% means no effect; nearly all actives have a fitted effect of over 55% in size
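250 cells/well; 23 nL cpd via pin tool; 48 hr, 37 C, 5% CO2; Hoechst 40 min; imager read of total nuclear intensity, ex 405/em 500-530 nm.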
MCF10A rerep – induces DNA re-replication in MCF 10a normal breast cells | Potency, µM (highest dose often 46.1 µM), without a hit: top-dose activity, positive = re-replication, usual class: activators | MCF 10A DNA re-replication, Hoechst nuclear intensity, 48 h | 2.9% of 350,000 active; note: potency is the fitted concentration of half-maximal effect; % of control where 0% means no effect; nearly all actives have a fitted effect of over 50% in size
DRD3 antagonist – antagonists of human D3 dopamine receptor; P35462; D3R cells, DiscoveRx beta-arrestin luminescence, antagonist mode; stronger effect = lower value; max response, negative = inhibition, %; 2.5% of 360,000 active; AID 652054; in the data active = max response below about -50%; inconclusive = no clear call, values can overlap the other calls; note: % is set by controls: 0 for no effect and ±100 for the full control effect
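Cells plated overnight at 1500 cells/well, then exposed to library compounds with dopamine controls for 90 minutes at 37 degrees C. DiscoveRx reagent added for 30–60 minutes at room temperature; luminescence read, quantitative HTS format.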
KB-V1 cytotox – kills drug-selected multidrug resistant KB-V1 cells; 3.4% of 400,000 active; KB-V1 MDR cells viability, CellTiter-Glo, 72 h; AID 1347076; Potency, µM (titrated, usually from 46.1 µM), most hits filed as cytotoxic; note: potency is the fitted concentration of half-maximal effect; % is set by controls: 0 for no effect and ±100 for the full control effect; nearly all actives have a fitted effect of over 60% in size
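Following 72 h at 37 degrees C with compound, KB-V1 cell viability was read by CellTiter-Glo luminescence, medium being phenol-red-free DMEM plus 10% FBS; concentration-response parameters came from normalized, curve-fitted qHTS data.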
The depositor's hits bear a star; i = inactive; u = inconclusive; x = no result shown; [ ] = dose if it differs, or a comment. A selection: hits, their analogues and other compounds. The true share with any hit is near 8.9%. Unless noted, calls come from the whole dose curve; as a rule, active = well fitted curve in the direction sought with a large enough effect; inconclusive = small, poorly fitted or top-dose-only effect, or another doubt; inactive = no such curve, though single readings can be large; an effect the other way counts as inactive or inconclusive.

SMILES	D3 ag	KB-3-1 cytotox	SW480 rerep	MCF10A rerep	DRD3 antagonist	KB-V1 cytotox
Oc1ccc(-c2nccs2)cc1	-0.8	i	u	6.2%	-16.6	i
COc1cccc(CC2(CO)CCCN(C/C=C/c3ccccc3OC)C2)c1 (centres undefined)	-5.3	i	12.3%	7.8%	-82.5*	i
CC1=C(C(=O)Nc2ccc(F)cc2F)C2(CCN(C(C)C)CC2)OC1=O	-20.3	i	x	x	x	u
COc1ccc(CN(Cc2nc3ccccc3c(=O)[nH]2)C(=O)C(C)(C)C)cc1	0.7	i	-0.1%	4.0%	2.7	i
Cc1ccc2nc(NCC(N)=O)nc(-c3ccccc3)c2c1	-2.5	i	18.4µM*	u	-17.5	i
Cc1ccccc1Oc1nc2c(C)cccn2c(=O)c1/C=C(\C#N)C(=O)Nc1c(C)n(C)n(-c2ccccc2)c1=O	-5.1	i	u	20.6µM*	-14.3	u
COc1cccc(C(=O)NCCCNC(=O)c2cccc(OC)c2)c1	3.8	i	-2.5%	-14.1%	11.8	i
CC(C)Oc1ccccc1C1C=C(C(=O)O)Nc2ncnn21 (centres undefined)	2.6	u	x	x	x	i
Cc1cc(C)cc(N(CCC(=O)Nc2nnc(C)s2)S(=O)(=O)c2ccc(Cl)cc2)c1	-0.7	u	17.1%	u	-2.6	23.1µM*
CC(Oc1ccccc1)C(=O)Nc1c(C(=O)Nc2cccc(F)c2)oc2ccccc12 (centres undefined)	14.8	u	x	x	x	i
CCCn1nc(NC(=O)c2cccs2)c2cc3cccc(C)c3nc21	-9.8	i	u	20.6µM*	1.9	i
CN(C)c1ccc(-c2ccnc3c2CC(C)(C(=O)NCCC(F)(F)F)O3)cc1 (centres undefined)	-9.4	u	x	x	0.0	u
CCCN(C(=O)c1c(C)oc2ncn(CC(C)C)c(=O)c12)c1ccccc1C	2.4	i	x	x	x	i
Cc1ccc(NC(=O)CSc2nc(-c3cccs3)nc3cc(=O)[nH]n23)cc1	10.9	i	x	x	x	u
Cc1ccc(C)c(N2CCN(C(=O)Cn3c(C)c4cnn(-c5ccccc5)c(=O)c4c3C)CC2)c1	8.1	u	x	x	x	i
O=C(c1ccc(CNS(=O)(=O)c2cccc(C(F)(F)F)c2)cc1)N1CCOCC1	3.4	i	-3.2%	-6.6%	-20.7	13µM*
Cc1cc(C)cc(Nc2cc(C)nc3nc(-c4ccco4)nn23)c1	5.2	i	x	x	x	i
CC(C)N1C/C(=C/c2ccsc2)C(=O)/C(=C/c2ccsc2)C1	-9.4	14.6µM*	9.2µM*	8.2µM*	u	u
Cc1nn(-c2ccccc2)c(Cl)c1CN(C(=O)CCl)c1cccc2ccccc12	-0.5	18.4µM*	u	u	-5.0	u
N#Cc1ccc(NC(=O)COCc2cc(-c3ccco3)on2)cc1	-7.5	i	x	x	x	i
ClC(CCN1CCN(Cc2ccccc2)CC1)c1ccccc1 (centres undefined)	-49.2	i	-7.0%	1.9%	-64.0*	i
Cc1cc(C(=O)c2ccc(Cl)cc2)c(NC(=O)CCl)s1	3.8	u	u	20.6µM*	u	u
Nc1ccccc1SC(CC(=O)c1ccccc1)c1cccc([N+](=O)[O-])c1 (centres undefined)	-6.6	u	x	x	u	u
NC(=O)c1ccccc1N/C=C/C(=O)c1ccc(Cl)cc1	-10.9	i	7.5%[9.22 µM]	u	-12.2	u
CC(=O)C1=NN(c2ccccc2)C2(S1)S/C(=C\c1ccccc1)C(=O)N2c1ccccc1 (centres undefined)	1.8	i	5.17µM*	u	16.9	i
SMILES	D3 ag	KB-3-1 cytotox	SW480 rerep	MCF10A rerep	DRD3 antagonist	KB-V1 cytotox
O=C(NNc1nc(-c2ccccc2)c2cc(Br)ccc2n1)c1ccc(S(=O)(=O)N2CCCCC2)cc1	0.0	i	15.1%	-0.4%	u	3.26µM*
O=C(CCc1nc2ccccc2c(=O)[nH]1)NCc1ccco1	-5.4	u	u	u	10.1	u
CC(=O)Nc1nc2ccccc2[nH]1	-6.0	i	-0.2%	-3.6%	-14.3	i
COc1ccc(C2C=C(c3cccc(OC)c3)Nc3c(C(=O)Nc4ccccc4)cnn32)cc1 (centres undefined)	2.5	i	x	x	x	i
COC(=O)Nc1sc2c(c1C(N)=O)CCCC2	x	i	x	x	x	i
O=S(=O)(Nc1ccon1)c1ccc(F)c(F)c1	-5.9	i	3.2%	-1.1%	-81.0*	i
O=C(CN1C(=O)C2(SCC(=O)N2c2ccc(F)cc2)c2ccccc21)NC1CCCCC1 (centres undefined)	-3.2	i	x	x	x	u
CN(Cc1ccccc1)Cc1nc2c(c(=O)n(C)c(=O)n2C)n1Cc1ccc(F)cc1	-2.8	i	4.4%	10.3%	-0.3	9.2µM*
COc1cc(/C=C/C(=O)c2ccc(C)c([N+](=O)[O-])c2)cc(OC)c1O	-8.9	i	x	9.2µM*	u	u
CCC(NC(=O)CCCc1ccccc1)c1ccccc1 (centres undefined)	-7.4	i	-52.1%	u	-21.8	18.4µM*
CCCn1c(SCC(=O)N2N=C3/C(=C/c4ccc(OC)cc4)CCCC3C2c2ccc(OC)cc2)n[nH]c1=O (centres undefined)	-3.0	i	x	u	0.0	u
CCN1CCN(c2cc(C)c3cc(NC(=S)N4CCC5(CC4)OCCO5)ccc3n2)CC1	-12.5	u	-6.9%	-5.7%	-25.8	i
Cc1ccc(C)c(N2CCN(S(=O)(=O)c3ccc(-c4coc(C)n4)cc3)CC2)c1	-0.9	i	x	x	x	u
O=C1C(Cl)=C(N2CCCCC2)C(=O)N1Cc1ccccc1	-4.4	i	-1.9%	u	-0.1	i
CCNC(=S)N(Cc1cc2cccc(C)c2[nH]c1=O)C1CCCC1	3.2	u	-145.8%	1.4%	16.6	18.4µM*
COc1ccc(NC(=O)c2ccccc2Oc2ccccc2)c(OC)c1	8.3	i	3.2%	25.9µM*	6.6	i
CC(C)(CN1CCCC1)NS(=O)(=O)c1ccc(Cl)cc1	-13.3	i	-8.3%	19.2%	0.0	i
CCN(c1ccc(NS(=O)(=O)c2cc(Cl)ccc2Cl)cc1)C(C)C	0.0	u	u	23.1µM*	-10.9	u
O=C1CN(C(=O)c2ccc(S(=O)(=O)N3CCCC3)cc2)C(c2ccc(F)cc2)c2cc(Br)ccc2N1 (centres undefined)	-14.3	i	x	x	x	i
COC(=O)c1ccccc1NC(=O)c1ccc2c(c1)CCN2S(=O)(=O)c1ccc(Cl)cc1	2.5	i	x	x	x	u
CCOC(=O)c1cnn(-c2cccc(F)c2)c1C1CCNCC1	-4.0	i	x	x	x	i

Assay outcomes: PubChem BioAssay, National Center for Advancing Translational Sciences (NCATS)
